JMJD2A Tudor – blocks the human JMJD2A Tudor domain; 4.4% of 390,000 active; Potency, µM (series often up to 114 µM), inactives show at the top dose activity change, negative = inhibition, usual class: inhibitors; O75164; AID 504339; AlphaScreen JMJD2A-Tudor / H3K4me3 peptide binding; also: % is scaled to controls: 0 for no effect and ±100 for the full control effect; nearly all actives have a fitted effect of over 50% in size
BAZ2B block – inhibitors of human BAZ2B bromodomain. Q9UIF8. AlphaScreen BAZ2B-H3K14Ac peptide displacement. Potency, µM (highest dose often 114 µM), for inactives: at the top dose activity change, negative = inhibition, usual class: inhibitors. 4.4% of 360,000 active. AID 504333; also: % is scaled to controls: 0 for no effect and ±100 for the full control effect; nearly all actives have a fitted effect of over 60% in size
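Multi-concentration screen (max 110 uM) measuring displacement of acetylated histone H3 peptide from BAZ2B by AlphaScreen, using 50 nM protein, 50 nM peptide and 10 ug/mL streptavidin donor plus Ni-chelate acceptor beads.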
HP1b chromo inh – inhibitors of HP1-beta chromodomain binding to methylated histone tails | P83916 | AlphaScreen HP1-beta / biotin-H3K9me3 peptide binding | Potency, µM (titrated, usually from 114 µM), for inactives: at the highest dose activity change, negative = inhibition, hits mostly inhibitors | 0.56% of 390,000 active | AID 540317; also: nearly all actives have a fitted effect of over 70% in size
Target sequence (P83916 whole entry, looked up): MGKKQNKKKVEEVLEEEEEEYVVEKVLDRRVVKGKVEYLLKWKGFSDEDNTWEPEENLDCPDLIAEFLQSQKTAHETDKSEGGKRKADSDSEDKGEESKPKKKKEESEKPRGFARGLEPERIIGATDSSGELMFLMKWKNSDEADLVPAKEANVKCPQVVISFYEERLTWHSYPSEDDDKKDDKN
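Compound inhibition of the preformed complex between 50 nM HP1-beta and 50 nM biotinylated H3K9me3 peptide was read by AlphaScreen. Buffer was PBS pH 7.4 with 0.01% Tween-20. Incubations ran 30 min at room temperature, with 10 ug/mL donor/acceptor beads.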
G9a inh – G9a (human) methyltransferase inhibition. G9a H3K9 monomethylation, AlphaScreen, 2 h. AID 504332. 8.8% of 350,000 active. Q96KQ7. Potency, µM (titrated, usually from 102 µM), without a hit: at the top dose activity, negative = inhibition, most hits filed as inhibitors; also: % is scaled to controls: 0 for no effect and ±100 for the full control effect; nearly all actives have a fitted effect of over 75% in size
Target sequence (Q96KQ7 913-1193 limits assumed): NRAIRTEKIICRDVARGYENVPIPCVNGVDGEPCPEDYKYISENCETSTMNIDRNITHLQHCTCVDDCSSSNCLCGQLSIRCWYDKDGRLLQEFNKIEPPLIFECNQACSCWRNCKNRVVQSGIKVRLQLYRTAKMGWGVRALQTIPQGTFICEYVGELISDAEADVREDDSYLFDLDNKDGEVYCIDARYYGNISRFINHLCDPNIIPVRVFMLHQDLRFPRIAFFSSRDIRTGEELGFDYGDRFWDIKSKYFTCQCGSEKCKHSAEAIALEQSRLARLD
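G9a (20 nM) preincubated 15 min RT with compounds, then 500 nM biotinylated H3K9 peptide and 20 uM SAM added; 2 h RT reaction. Monomethyl-H3K9 product detected by AlphaScreen with anti-H3K9me1 antibody, streptavidin donor and anti-rabbit IgG acceptor beads.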
L3MBTL1 block – inhibitors of human L3MBTL1; Q9Y468; Potency, µM (doses to about 57.1 µM), for inactives: top-dose activity, negative = inhibition, actives largely listed as inhibitors; 0.66% of 230,000 active; AlphaScreen L3MBTL1–H3K9me1 peptide binding; also: % is scaled to controls: 0 for no effect and ±100 for the full control effect; nearly all actives have a fitted effect of over 60% in size
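Displacement of a biotinylated histone H3(1-15) peptide monomethylated at Lys9 (75 nM) from L3MBTL1 (50 nM) was measured by AlphaScreen after a 30 min room-temperature compound incubation; cefsulodin titration served as intraplate control.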
* = called active by the depositor; ? = inconclusive; nt = no result shown; ! = not active in a repeat; [ ] = another dose, or the depositor's remark. This is a sample that favours compounds with a hit; in the whole collection about 11% have one here. Calls follow the shape of the dose curve; as a rule, active = well fitted inhibition curve with a large enough effect; inconclusive = small, poorly fitted or top-dose-only effect; inactive = no such curve, though single readings can be large or run the other way. Potency is read from the fitted curve at half-maximal effect.

SMILES | JMJD2A Tudor | BAZ2B block | HP1b chromo inh | G9a inh | L3MBTL1 block
Cc1cc(C)c(-c2nc3ccccc3s2)[nH]1 | -21% | -23% | -2% | 50µM* | nt
Oc1ccc2ccccc2c1CNc1ccc(Br)cc1 | ? | 40µM* | -15% | 5µM* | nt
O=S(=O)(Cc1noc(-c2ccccc2Cl)n1)c1ccccn1 | -12% | -4% | 10% | 1% | -2%
CC(C)CCNC(=O)c1ccc2nc(CCc3ccccc3)oc2c1 | 9% | 4% | 31%[57 µM] | 3%[59 µM] | nt
O=C(Nc1cccc(Cl)c1)Nc1cccc(Cl)c1 | 18% | 12% | 40% | 17%[59 µM] | 8%
COc1ccc(C(C[N+](=O)[O-])c2c(C)cc3ccccn23)c(OC)c1 (stereo unspecified) | -23% | -39% | -17% | 40µM* | nt
COc1ccc(-c2noc(-c3ccc(NC4CCCC4)c([N+](=O)[O-])c3)n2)cc1OC | -3% | 4% | 53% | ? | nt
C(=N\N1CCN(C2c3ccccc3-c3ccccc32)CC1)/c1cccs1 | ? | ? | -26% | 41%[0.501 µM] | -8%
O=C(O)c1ncc(-c2ccccc2)cn1 | 10µM* | nt | ? | 8.9µM* | -13%
O=C(Nn1cc(C(=O)Nc2ccc(F)cc2F)c2ccccc2c1=O)c1cnccn1 | 35µM* | 28µM* | 13% | 0.79µM* | nt
CCc1ccccc1N(CC(=O)O)S(C)(=O)=O | -32% | ? | 16% | 7%[59 µM] | -12%[11.4 µM]
CCOC(=O)CC1(C)NC(C(=O)O)C(C)(C)S1 (stereo unspecified) | 5µM* | nt | -13% | nt | nt
Cc1cccc(N(C)C(=O)CCS(=O)(=O)c2cccc3nonc23)c1 | -6% | 11% | 17% | 12%[12.7 µM] | nt
CCCN(C(=O)Cn1nc(Cc2cccnc2)c2ccccc2c1=O)c1ccc(C(C)C)cc1 | ? | ? | 15% | -44%[59 µM] | nt
Cc1[nH]n(-c2ccccc2)c(=O)c1/C=N/N1CCOCC1 | -8% | -34% | 9% | ? | -6%
CC1(C)CCCN(C(=O)c2ccc3c(c2NCCO)C(=O)c2ccccc2C3=O)C1 | 40µM* | 14µM* | -79% | 35µM* | 35µM*
CCc1cccc(NC(=O)c2nc(-c3ccncc3)no2)c1 | -16% | -29% | 33% | -36%[59 µM] | nt
Cn1c(-c2sc3cc(C(F)(F)F)cnc3c2-c2ccccn2)n[nH]c1=S | 14µM* | -16% | 23% | 6.3µM* | -2%
CCCC1C2C(=O)N(c3ccccc3)C(=O)C2ON1c1ccccc1 (stereo unspecified) | -1% | -1% | 32% | 8% | nt
Cc1ccc2c(c1)sc(-c1ccc(N(C)C)cc1)[n+]2C | -34% | -36% | 23% | 50µM* | nt
CCc1ccc(NC(=O)CSc2ncc(S(=O)(=O)c3cc(C)ccc3C)c(=O)[nH]2)cc1 | -23% | 0% | 4% | -21%[59 µM] | nt
CC(C)(C)c1ccccc1OCCCCCNCCO | 3.2µM* | ? | ? | ? | 2%
COc1nc(C#N)nc(N2CCCCC2)n1 | -9%[57.1 µM] | nt | 25%[57 µM] | nt | nt
COc1ccc(S(=O)(=O)N(c2onc(C)c2Cl)S(=O)(=O)c2ccc(OC)c(OC)c2)cc1OC | 25µM* | 79µM* | 32% | ? | 7%
Cc1cncn1CCc1nc2c3ccccc3nc(SCC(=O)Nc3cccc(Cl)c3)n2n1 | ? | 11µM*! | 30% | 14µM* | -19%
SMILES | JMJD2A Tudor | BAZ2B block | HP1b chromo inh | G9a inh | L3MBTL1 block
C=CCNC(=S)Nc1sc2c(c1C(=O)OCC)CCN(C(=O)OCC)C2 | -27% | 14% | 8% | 13µM* | nt
O=C(Cn1cnc([N+](=O)[O-])n1)c1ccc(O)c(O)c1 | ? | 79µM* | 18% | 8.9µM* | nt
N#CCCN(C(=O)COC(=O)c1ccc2c(=O)n3c(nc2c1)CCC3)c1ccccc1 | 14µM* | -6% | -8% | 31% | nt
O=C(NCCCN1CCCC1=O)c1c(O)nc2sccn2c1=O | 35µM* | -34% | 10% | -8% | 4%
CCC(Sc1nc2nccnc2c(=O)n1Cc1ccc(OC)cc1)C(=O)NC1CCCCC1 (stereo unspecified) | 6% | -11% | 35% | 11%[59 µM] | nt
CCOC(=O)N1CCN(Cc2c(O)ccc3ccccc23)CC1 | ? | 0% | ? | ? | -7%
O=S(=O)(c1ccc(Cl)cc1)c1nc(-c2ccccc2F)oc1NCc1ccccc1 | -16% | ? | 3% | -29%[59 µM] | nt
Cc1ccc(C)c(C2=NNC(=NCc3ccccc3)SC2)c1 | -34% | -33% | -2% | 35µM* | nt
CC(=O)N1C(=O)/C(=C2\SC(=S)N(NS(=O)(=O)c3ccc(C)cc3)C2=O)c2ccccc21 | ? | ? | -9% | nt | -1%
COc1ccccc1CNC(=O)c1ccc(N2Cc3cccc(OC)c3Oc3ncccc32)s1 | -19% | -2% | 4% | -1%[59 µM] | nt
Cn1c(=O)c2[nH]c(SCCN3CCOCC3)nc2n(C)c1=S | 16µM* | nt | 5%[57 µM] | nt | nt
Fc1ccccc1C1c2[nH]c3ccccc3c2CCN1Cc1cccn1-c1ncccn1 (stereo unspecified) | ? | 32µM* | ? | nt | -7%
O=C(NCc1ccc(Cl)cc1)C(=O)NCC(c1cccnc1)N1CCN(c2ccccc2)CC1 (stereo unspecified) | -21% | -12% | 12% | 1%[59 µM] | nt
COc1cc(C(=O)Nc2c(C(=O)Nc3ccccc3F)oc3ccccc23)cc(OC)c1OC | -14% | -1% | 32% | 14%[59 µM] | nt
O=C(CSc1nc2nc(-c3cccs3)cc(C(F)(F)F)c2c(=O)[nH]1)Nc1c(F)c(F)c(F)c(F)c1F | -11% | -21% | 28% | -40% | 9%
COc1ccc(N2CCN(S(=O)(=O)c3cc(-c4cc(C)no4)ccc3C(C)C)CC2)cc1 | -5% | 10µM* | 29% | 22µM* | nt
O=C(CCc1ccccc1)NNC(=S)NC(=O)c1ccc(Cl)cc1 | -36% | 9% | -21% | 1.6µM* | nt
CC(=O)Nc1ccc(NC(=O)c2ccccc2C)cc1 | -4% | 3% | -3% | 39%[12.7 µM] | nt
Cc1ccc(/C=N/N2CCN(C3c4ccccc4-c4ccccc43)CC2)o1 | 45µM* | 35µM* | ? | nt | -29%
O=C(COc1ccc(Cl)cc1)NCC(c1ccco1)S(=O)(=O)c1ccc(Cl)cc1 (stereo unspecified) | -6% | -5% | 20% | 4%[59 µM] | nt
COc1cccc(C(=O)NC2C(=O)N3C(C(=O)O)=C(COC(C)=O)CSC23)c1 (stereo unspecified) | -9% | ? | 10% | -10%[12.7 µM] | ?
COC(=O)c1scc(-c2ccc(C)cc2)c1S(=O)(=O)N1CCN(c2ccccc2)CC1 | -29% | ? | -6% | -42%[59 µM] | nt
CN1CCc2c1nc1ccccc1c2N (tested in a mixture with another compound) | -10% | 20% | 36% | 79µM* | nt
